ST2 inh: IL1RL1 inhibition. Q01638. AlphaLISA ST2-Fc/biotin-IL-33 interaction, 1 h. inhibition, % for hits at 17 µM. 2.3% of 78,000 active. AID 1259354; in the data active = inhibition above about 30%
Target sequence (Q01638 whole entry, looked up): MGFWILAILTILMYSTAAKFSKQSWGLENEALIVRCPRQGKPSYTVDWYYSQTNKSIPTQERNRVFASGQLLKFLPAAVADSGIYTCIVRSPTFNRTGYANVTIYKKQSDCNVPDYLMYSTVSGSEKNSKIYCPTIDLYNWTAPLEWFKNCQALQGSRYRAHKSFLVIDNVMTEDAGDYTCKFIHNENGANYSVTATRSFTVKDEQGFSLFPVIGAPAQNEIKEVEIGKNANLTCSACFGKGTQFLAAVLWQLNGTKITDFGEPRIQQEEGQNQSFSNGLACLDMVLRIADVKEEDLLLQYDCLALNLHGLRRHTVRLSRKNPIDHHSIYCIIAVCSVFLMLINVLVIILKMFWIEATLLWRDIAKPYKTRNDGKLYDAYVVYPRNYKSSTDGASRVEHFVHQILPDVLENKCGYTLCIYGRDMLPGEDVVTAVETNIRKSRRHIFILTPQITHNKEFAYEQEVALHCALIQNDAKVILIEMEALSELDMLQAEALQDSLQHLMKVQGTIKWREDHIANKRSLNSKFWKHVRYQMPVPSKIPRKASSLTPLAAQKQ
* = called active by the depositor; i = inactive. The full list was thinned out, with hits kept by preference.

SMILES	ST2 inh
N#CC1=C(N)C(C#N)(C#N)C(c2ccc(Cl)c(Cl)c2)C2CCCC=C12 (stereo not given)	i
O=C(NC1CCCCCCC1)c1ccccc1	i
Cc1ccc(C(=O)/C=C(\c2ccccc2)N2CCCCC2)cc1	30%*
N#CCN1C(=O)c2ccccc2S1(=O)=O	i
O=C1/C(=C/c2ccccc2[N+](=O)[O-])Sc2ccccc21	31%*
CCOc1ccc(/C=C2/NC(=O)NC2=O)cc1Br	i
CC1CCc2sc(NC(=O)c3sc4ccccc4c3Cl)c(C(N)=O)c2C1 (stereo not given)	i
COc1ccc2cc(C(N)=O)c(=Nc3ccc(C)cc3)oc2c1	i
Cc1cc(-c2c(-c3ccccc3)ncn2CCc2ccc(O)cc2)n[nH]1	i
COc1cc(NC(=S)N[C@H]2CO[C@H]3[C@@H]2OC[C@H]3OC(=O)Nc2ccc(C(C)C)cc2)cc(OC)c1	i
COc1ccc(CNC(=O)c2cc3cc4ccc(OC)cc4nc3s2)c(OC)c1	i
CC(=O)Nc1ccc(C(=O)N2CCC(=O)N(CC3CC3)C(C(C)C)C2)cc1 (stereo not given)	i
COc1cc(C=Nc2ccc(Nc3ccccc3)cc2)c([N+](=O)[O-])cc1OC	57%*
CCCCn1cnc2c(cnn2-c2ccc(Cl)cc2)c1=O	30%*
CCc1ccccc1NC(=O)c1c(OC)cccc1OC	i
Cc1c(C(=O)Cc2ccccc2)n(C)c2ccccc12	37%*
Cc1cc(/C=C2\NC(=O)N(Cc3ccc(Cl)cc3)C2=O)c(C)n1-c1ccc(C#N)cc1	i
OCc1c(O)cnc2ccccc12	i
CCSCCNc1nc(-c2cccnc2)nc2c1cnn2C	i
O=C(Nc1ccccc1[N+](=O)[O-])c1cc(I)ccc1Cl	35%*
CCOC(=O)c1c(NC(=O)c2sc3ccccc3c2Cl)sc2c1CCN(C)C2	38%*
COc1cc(/C=C2\SC(c3ccc(C)cc3)=NC2=O)cc(OC)c1O	80%*
O=C1c2c(O)ccc(O)c2C(=O)c2c(NCCNCCO)ccc(NCCNCCO)c21	82%*
CN(C)S(=O)(=O)CCNC(=O)c1cc(C2CC2)[nH]n1	i
CCC(C)NC(=O)CCCn1c(=O)[nH]c2cc(OC)c(OC)cc2c1=O (stereo not given)	i
SMILES	ST2 inh
O=C(c1ccccc1)c1ccc(CSc2ncn[nH]2)cc1	i
Cc1ccc(N2CN=C3SCC(=O)N3C2)cc1Cl	i
COc1ccccc1CN1CCCCCC1	i
CCc1cc2c(cc3c(=O)n(CC(=O)NCCCN4CCN(CC)CC4)nc(CC)n32)s1	i
CC1(C)CC(=O)C2=C(C1)N(c1cccc(Br)c1)C(N)=C(C#N)C2c1ccsc1 (stereo not given)	i
COc1ccc(/C=C2/C(=O)N(c3ccc(Cl)c(Cl)c3)N=C2C)cc1Br	i
CCOc1ccc(OCC)c(-n2cc(-c3ccc(OCC)c(Cl)c3)[nH]c2=O)c1	i
CCCCOc1ccc(S(=O)(=O)n2c([N+](=O)[O-])cnc2C)cc1	i
O=C(Nc1ccc(I)cc1Cl)c1ccc(-c2ccccc2[N+](=O)[O-])o1	i
O=C(CCN1C(=O)c2ccccc2C1=O)N1CCCCCC1	i
CCOc1c(Nc2ccc(CC)cc2)c(=O)c1=O	i
Cc1cccc(CSC2=NCCN2C(=O)Cc2ccccc2)c1	i
COc1ccc(/C=C2/C(C)=C(C#N)c3nc(N)c(C#N)c(C)c32)c(OC)c1	43%*
O=C(NCc1ccco1)c1cc(I)ccc1Cl	i
CC1(c2ccc(Cl)cc2)CC(C)(C)N(C(=O)CSC#N)c2ccccc21 (stereo not given)	i
O=C(O)C1C2CCC(C2)C1C(=O)Nc1ccc(Oc2ccc(Cl)cc2)cc1 (stereo not given)	i
CSc1nnc(CC2CCN(C(=O)c3c(C)cc(=O)oc3C)CC2)n1C	i
CCOC(=O)Cn1c(=O)oc2cc(Cl)ccc21	i
Cc1ccc(-c2noc([C@@H]3C[C@H](NC(=O)Nc4cccc(F)c4)CN3C)n2)cc1	i
CCCCNC(=O)C1(O)c2cc(Br)ccc2NC(=O)N1c1ccccc1 (stereo not given)	i
O=C(Nc1cccc(F)c1)N1CCN(c2ccc(F)cc2)CC1	i
CCC(=O)Nc1ccc(-c2nc3ncccc3o2)cc1	i
O=C(NC1CCCCC1)N1Cc2[nH]cnc2C[C@H]1c1nc(-c2ccc3ccccc3c2)no1	i
FC(F)(F)Oc1ccc(CN2CC[C@H](c3nc4ccccc4o3)C2)cc1	i
COc1cc(OC)c(OC)cc1/C=C1\N=C(c2ccc(OC)c([N+](=O)[O-])c2)OC1=O	i
SMILES	ST2 inh
COc1ccc(-c2csc(/C(C#N)=C/c3cccc(F)c3)n2)cc1	43%*
COc1cc(C(=O)Nc2ccc(Nc3nc(C)cc(Nc4ccccc4)n3)cc2)cc(OC)c1OC	i
CCOC(=O)c1c(C)n(CC)c2ccc(OC(=O)c3ccco3)cc12	i
Oc1cccc2ccc(/C=C/c3cc4c(cc3Br)OCO4)nc12	32%*
O=C1/C(=C/c2ccccc2)CC/C1=C\c1ccccc1	33%*
O=C(NCCCN1CCCCCC1)C1C2C=CC3(CN(Cc4cccs4)C(=O)C13)O2 (stereo not given)	i
Cc1cccc(N2C(=O)c3ccc(-c4nnc(-c5ccccc5)o4)cc3C2=O)c1	i
COc1cccc(-n2cc(CNCc3nnc(-c4ccc(C)n4C)o3)cn2)c1	i
CC(=O)c1cccc(NC(=O)CN(c2ccc(I)cc2)S(C)(=O)=O)c1	i
O=[N+]([O-])c1ccc(-c2nnc(S)n2-c2ccccc2)cc1	i
N#CCn1cnc2c(cnn2-c2ccccc2)c1=O	i
O=C1C(=Cc2ccc(-c3ccc(F)cc3)o2)C(=O)c2ccccc21	i
Clc1ccc(CN2CCN(c3ccccn3)CC2)cc1Cl	i
CC12c3ccccc3C(c3ccccc31)C1C(=O)N(c3ccc(F)cc3)C(=O)C12 (stereo not given)	i
O=C(c1ccncc1)N1C[C@@H]2OCC(=O)N(CC3CCCCC3)[C@@H]2C1	i
COc1cc(/C=C/c2nc3ccccc3c(=O)n2-c2cccc([N+](=O)[O-])c2)ccc1O	i
Cc1cc(=O)oc2cc(CN3CC[C@@H](c4ccc(F)cc4)[C@H](O)C3)ccc12	i
CN1CCCN(Cc2cccc(Cl)c2)CC1	i
CCc1ccc(N2CSC3=C(C#N)C(c4ccccc4F)CC(=O)N3C2)cc1 (stereo not given)	i
CCOC(=O)c1ccc(NS(=O)(=O)c2c(C)[nH]c(=O)[nH]c2=O)cc1	i
Cc1ccc(/C=C2\N=C(c3ccc(I)cc3)OC2=O)o1	47%*
COc1ccc(C(=O)Nc2cccc(NC(=O)c3ccccc3Cl)c2)cc1[N+](=O)[O-]	i
Cc1c(C(=O)O)sc2ncnc(N3CCOCC3)c12	i
CCN(CC)S(=O)(=O)c1ccc(C(=O)N=c2sc3cccc(C)c3n2C)cc1	i
CN1C[C@@H](NC(=O)c2ccccn2)C[C@H]1c1nc(-c2ccncc2)no1	i
CCOCCCNCc1ccc(OC(C)C)c(OC)c1	i
